Assay [1] can be described thus: CLD_ACTIN_6hr: CellzDirect (CLD) Gene Expression Assay for Baseline Control (Actin) at 6 hours (AID 2283676).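 Also: active means increased actin mRNA relative to DMSO vehicle.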 Summed up:
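Primary human hepatocytes dosed with fresh chemical solutions (vehicle 0.2% DMSO), harvested at 6 h. Actin mRNA quantified by quantitative nuclease protection assay with chemiluminescent read-out, as background control relative to DMSO.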

Assay [2] is described as follows: CCTE_Padilla_ZF_144hpf_TERATOSCORE: (Legacy) CCTE's 144 Hour Post-fertilization zebrafish Assay Teratoscore, Padilla Lab (AID 2283679; active = hit-call score of the fitted dose curve at least 0.9, where 1 is the maximum; inactive = score below 0.9;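 as to AC50: zebrafish embryos with chorions exposed by immersion from 6-8 hpf to 5 dpf with daily renewal; teratogenicity score from eye scoring of death hatching and malformations at 144 hpf; higher score means more developmental defects relative to DMSO baseline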). Summed up: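 Larvae scored by eye at 144 hpf for death, hatching and malformations after a day in clean Hanks'. Before that, daily-renewed exposure at 80 uM (0.4% DMSO, 26C) from roughly 6-8 hpf through 5 dpf, 4 embryos per chemical.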

Read-out in assay [3]: Cytochrome P450 3A4 (Homo sapiens) (UniProt P08684)
Nature of the assay: CLD_CYP3A4_6hr: CellzDirect (CLD) Gene Expression Assay for xenobiotic metabolism (CYP3A4) at 6 hours (AID 2283680). Summed up: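 Primary human hepatocytes (two donor preparations) dosed; CYP3A4 mRNA harvested at 6 h and quantified by qNPA chemiluminescence. Gain of signal fitted against 0.2% DMSO vehicle; cytotoxicity flagged by phase-contrast morphology.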

Read-out in assay [4]: Glyceraldehyde-3-phosphate dehydrogenase (Homo sapiens) (UniProt P04406)
Description: CLD_GAPDH_6hr: CellzDirect (CLD) Gene Expression Assay for Baseline Control (Glyceraldehyde 3-phosphate dehydrogenase) at 6 hours (AID 2283681).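 Also: active means increased signal relative to DMSO vehicle.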 In a few lines:
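Primary human hepatocytes from two donor preparations, dosed at multiple concentrations with 0.2% DMSO vehicle; GAPDH mRNA measured 6 h after dosing by chemiluminescent quantitative nuclease protection assay (qNPA) on denatured lysates. Serves as background control; cytotoxicity annotated by morphology.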

Read-out in assay [5]: HMG-CoA synthase (HMGCS2), HMGCS2 (gene 3158)
Nature of the assay: CLD_HMGCS2_6hr: CellzDirect (CLD) Gene Expression Assay for HMG-CoA synthase (HMGCS2) at 6 hours (AID 2283682).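 Also: actives raise HMGCS2 transcript above the 0.2% DMSO vehicle baseline.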 Summed up: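 Primary human hepatocytes dosed daily with fresh chemical, 0.2% DMSO vehicle; HMGCS2 mRNA measured at 6 h by qNPA chemiluminescence. Gain of signal fitted against DMSO; cytotoxicity flagged from phase-contrast morphology.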

Read-out in assay [6]: xenobiotic metabolism (CYP1A2), CYP1A2 (gene 1544)
Nature of the assay: CLD_CYP1A2_24hr: CellzDirect (CLD) Gene Expression Assay for xenobiotic metabolism (CYP1A2) at 24 hours (AID 2283683). In a few lines:
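Primary human hepatocytes from two donor preparations dosed daily with multiple concentrations of chemical, 0.2% DMSO vehicle. CYP1A2 mRNA at 24 h quantified by qNPA chemiluminescence; gain of signal analyzed relative to DMSO. Cytotoxicity flagged by phase-contrast morphology.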

Read-out in assay [7]: Cytochrome P450 3A4 (Homo sapiens) (UniProt P08684)
Description: CLD_CYP3A4_24hr: CellzDirect (CLD) Gene Expression Assay for xenobiotic metabolism (CYP3A4) at 24 hours (AID 2283689). Summed up:
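Primary human hepatocytes from two donors dosed daily with fresh compound for two days, 0.2% DMSO vehicle. CYP3A4 mRNA at 24 hr by qNPA chemiluminescence; gain-of-signal fit versus DMSO, cytotoxicity flagged by morphology.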

Read-out in assay [8]: Glyceraldehyde-3-phosphate dehydrogenase (Homo sapiens) (UniProt P04406)
Description: CLD_GAPDH_24hr: CellzDirect (CLD) Gene Expression Assay for Baseline Control (Glyceraldehyde 3-phosphate dehydrogenase) at 24 hours (AID 2283692). In a few lines: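 Primary human hepatocytes (two donor preparations) dosed daily for two days, 0.2% DMSO vehicle; GAPDH mRNA measured at 24 h by qNPA chemiluminescence as a background control, gain-of-signal fitted against DMSO.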

Read-out in assay [9]: alkyl and aryl transferase (GSTA2), GSTA2 (gene 2939)
Description: CLD_GSTA2_24hr: CellzDirect (CLD) Gene Expression Assay for alkyl and aryl transferase (GSTA2) at 24 hours (AID 2283693). In a few lines: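 Primary human hepatocytes (two donor preparations) dosed daily for two days with chemicals at multiple concentrations (vehicle 0.2% DMSO); GSTA2 mRNA at 24 h measured by qNPA chemiluminescence, gain-of-signal versus DMSO.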

Read-out in assay [10]: ABC Transporter (ABCB1), ABCB1 (gene 5243)
Nature of the assay: CLD_ABCB1_48hr: CellzDirect (CLD) Gene Expression Assay for ABC Transporter (ABCB1) at 48 hours (AID 2283695). In a few lines:
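Primary human hepatocytes from two donor preparations dosed daily on two consecutive days with 0.2% DMSO vehicle. Harvest at 48 h. ABCB1 mRNA quantified by qNPA with chemiluminescence and fitted for gain of signal versus DMSO.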

Read-out in assay [11]: Cytochrome P450 2C19 (Homo sapiens) (UniProt P33261)
Description: CLD_CYP2C19_48hr: CellzDirect (CLD) Gene Expression Assay for xenobiotic metabolism (CYP2C19) at 48 hours (AID 2283700).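 Also: fitted upward so actives raise CYP2C19 mRNA above the 0.2% DMSO vehicle.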 In a few lines:
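Primary human hepatocytes (two donor preparations) dosed daily for two days, harvested at 48 h; CYP2C19 mRNA induction measured by qNPA chemiluminescence. Gain-of-signal fitted relative to 0.2% DMSO vehicle as baseline.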

Read-out in assay [12]: Cytochrome P450 2B6 (Homo sapiens) (UniProt P20813)
Nature of the assay: CLD_CYP2B6_6hr: CellzDirect (CLD) Gene Expression Assay for xenobiotic metabolism (CYP2B6) at 6 hours (AID 2283677).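 Also: actives raise CYP2B6 transcript above DMSO baseline so AC50 marks an inducer.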 Summed up: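 Primary human hepatocytes dosed with chemicals at multiple concentrations, vehicle 0.2% DMSO; CYP2B6 mRNA induction measured 6 h after dosing by quantitative nuclease protection assay with chemiluminescence, gain of signal fitted relative to DMSO.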

Read-out in assay [13]: glucuronosyltransferase (UGT1A1), UGT1A1 (gene 54658)
Description: CLD_UGT1A1_24hr: CellzDirect (CLD) Gene Expression Assay for glucuronosyltransferase (UGT1A1) at 24 hours (AID 2283696). Summed up:
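Primary human hepatocytes from two donor preparations were dosed (0.2% DMSO vehicle) and harvested at 24 h; UGT1A1 mRNA induction was quantified by chemiluminescent qNPA, fitted as gain relative to DMSO.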

Read-out in assay [14]: ABC Transporter (ABCB1), ABCB1 (gene 5243)
Nature of the assay: CLD_ABCB1_24hr: CellzDirect (CLD) Gene Expression Assay for ABC Transporter (ABCB1) at 24 hours (AID 2283684).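 As to AC50: potency for increase in ABCB1 mRNA relative to DMSO vehicle.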 In a few lines:
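Primary human hepatocytes, two donor preparations, dosed daily with fresh solutions; vehicle 0.2% DMSO; harvested at 24 h. ABCB1 mRNA measured by quantitative nuclease protection assay (chemiluminescence); morphology-based cytotoxicity annotated.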

Read-out in assay [15]: Cytochrome P450 2B6 (Homo sapiens) (UniProt P20813)
Description: CLD_CYP2B6_48hr: CellzDirect (CLD) Gene Expression Assay for xenobiotic metabolism (CYP2B6) at 48 hours (AID 2283699).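 Also: actives raise transcript level above DMSO so potency reflects induction.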 In a few lines:
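Primary human hepatocytes dosed daily for two days over multiple concentrations, 0.2% DMSO vehicle; CYP2B6 mRNA quantified at 48 h by qNPA chemiluminescence. Induction fitted as gain of signal versus DMSO; cytotoxicity annotated by morphology.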

Read-out in assay [16]: Cytochrome P450 2B6 (Homo sapiens) (UniProt P20813)
Description: CLD_CYP2B6_24hr: CellzDirect (CLD) Gene Expression Assay for xenobiotic metabolism (CYP2B6) at 24 hours (AID 2283686). Summed up: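 Primary human hepatocytes dosed daily for two days with fresh solutions, harvested at 24 hours; mRNA induction quantified by qNPA chemiluminescence, gain of signal vs 0.2% DMSO vehicle. Cytotoxicity annotated from phase-contrast morphology.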

Read-out in assay [17]: Cytochrome P450 2C19 (Homo sapiens) (UniProt P33261)
Description: CLD_CYP2C19_24hr: CellzDirect (CLD) Gene Expression Assay for xenobiotic metabolism (CYP2C19) at 24 hours (AID 2283687).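 Also: activity means mRNA induction above DMSO vehicle baseline.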 Summed up:
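Primary human hepatocytes (two donor preparations) dosed daily with fresh test chemical in 0.2% DMSO vehicle; CYP2C19 mRNA induction measured at 24 h by quantitative nuclease protection assay with chemiluminescence, fitted for gain of signal versus DMSO.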

Read-out in assay [18]: sulfotransferase (SULT2A), SULT2A1 (gene 6822)
Description: CLD_SULT2A_24hr: CellzDirect (CLD) Gene Expression Assay for sulfotransferase (SULT2A) at 24 hours (AID 2283694). Summed up:
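Primary human hepatocytes from two donor preparations were dosed daily with fresh solutions, vehicle 0.2% DMSO. At 24 h, lysates went to quantitative nuclease protection (qNPA) with S1 digestion and chemiluminescent readout. Cytotoxicity was annotated from phase-contrast morphology.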

Outcome and AC50 data for nine compounds are collected here from PubChem BioAssay (EPA / NIEHS).

Results filed as inconclusive are left out. The source made the active and inactive calls. The calls were made as follows, unless noted: active = hit-call score of the fitted dose curve at least 0.9, where 1 is the maximum; inconclusive = response in the unintended direction; inactive = score below 0.9.

Chain of Cytochrome P450 3A4 (Homo sapiens) (P08684 whole entry, looked up): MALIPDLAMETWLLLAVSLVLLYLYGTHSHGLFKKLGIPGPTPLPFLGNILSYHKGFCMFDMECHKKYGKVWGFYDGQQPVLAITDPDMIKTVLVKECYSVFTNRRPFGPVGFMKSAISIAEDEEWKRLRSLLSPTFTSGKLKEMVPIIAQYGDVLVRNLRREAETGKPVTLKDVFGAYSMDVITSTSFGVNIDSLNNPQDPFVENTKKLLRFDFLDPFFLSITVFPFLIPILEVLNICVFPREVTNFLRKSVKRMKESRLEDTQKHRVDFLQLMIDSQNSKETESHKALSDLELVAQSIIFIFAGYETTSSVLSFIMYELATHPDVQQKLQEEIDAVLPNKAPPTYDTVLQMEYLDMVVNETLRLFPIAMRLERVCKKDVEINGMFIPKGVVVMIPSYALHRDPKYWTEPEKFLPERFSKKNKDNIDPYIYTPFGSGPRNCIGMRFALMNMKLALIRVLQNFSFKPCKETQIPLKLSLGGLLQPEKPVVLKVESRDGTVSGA
Chain of Cytochrome P450 2C19 (Homo sapiens) (P33261 whole entry, looked up): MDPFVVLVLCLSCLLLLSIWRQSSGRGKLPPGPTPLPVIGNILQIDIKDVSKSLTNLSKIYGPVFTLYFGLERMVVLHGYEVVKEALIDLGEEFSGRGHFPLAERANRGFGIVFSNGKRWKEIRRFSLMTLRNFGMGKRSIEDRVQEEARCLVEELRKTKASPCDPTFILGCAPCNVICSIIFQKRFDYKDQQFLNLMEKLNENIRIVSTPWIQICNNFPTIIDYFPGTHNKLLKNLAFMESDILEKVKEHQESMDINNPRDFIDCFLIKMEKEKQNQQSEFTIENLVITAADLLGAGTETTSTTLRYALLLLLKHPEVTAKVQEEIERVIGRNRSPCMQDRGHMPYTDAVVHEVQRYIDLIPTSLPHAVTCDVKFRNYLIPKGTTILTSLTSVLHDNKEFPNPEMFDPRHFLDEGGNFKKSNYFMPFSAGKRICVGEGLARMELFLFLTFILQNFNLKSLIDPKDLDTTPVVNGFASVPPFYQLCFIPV
Chain of Glyceraldehyde-3-phosphate dehydrogenase (Homo sapiens) (P04406 whole entry, looked up): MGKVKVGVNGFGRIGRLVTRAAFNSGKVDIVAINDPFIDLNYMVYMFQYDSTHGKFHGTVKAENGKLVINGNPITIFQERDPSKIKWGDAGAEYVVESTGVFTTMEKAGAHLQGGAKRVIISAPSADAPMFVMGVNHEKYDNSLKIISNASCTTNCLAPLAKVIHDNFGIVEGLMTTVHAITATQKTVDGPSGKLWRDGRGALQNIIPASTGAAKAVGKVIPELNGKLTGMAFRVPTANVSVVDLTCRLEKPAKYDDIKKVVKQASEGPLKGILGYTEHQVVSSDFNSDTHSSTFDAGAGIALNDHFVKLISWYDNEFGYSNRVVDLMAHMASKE

Take `CCc1cnc(C2=NC(C)(C(C)C)C(=O)N2)c(C(=O)O)c1` (stereo not given): the compound was classed as inactive in assay [1], in assay [2], in [3], in assay [4], in assay [5] and in assay [6]. The compound was classed as inactive in assay [7], in [8], in assay [9], in assay [10] and in [11].

As usually defined, the AC50 is the concentration giving half of the maximal activity seen. As to `Cc1cc(C2CC2)nc(Nc2ccccc2)n1`, the outcome in [1], in assay [3] and in assay [13] was inactive. Moreover, the concentration at half-maximal activity (AC50) in assay [12] is 1.58 µM (active); in assay [2], 15.3 µM (active); in assay [6], 4.15 µM (active).

For `CC(C)N(C(=O)SCC(Cl)=C(Cl)Cl)C(C)C`, the result in assay [1], in assay [3], in assay [6], in assay [8], in assay [9] and in [10] was inactive. Further, the AC50 in assay [2] was 32.7 µM (active); in assay [14] it was 35.3 µM (active); in assay [15], 3.91 µM (active).

As for `Nc1c(Cl)cc([N+](=O)[O-])cc1Cl`, the compound was called inactive in assay [1], in assay [3], in assay [4], in [9] and in assay [10]. Further, the AC50 in assay [12] is 20 µM (active); in [2], 76.3 µM (active); in assay [6], 20 µM (active); in assay [16], 33.7 µM (active).

On to `CC(=NC#N)N(C)Cc1ccc(Cl)nc1`, for which the outcome in [1], in assay [2], in assay [3], in assay [4], in assay [7] and in [10] was inactive. Also, the call in assay [13] and in assay [11] was inactive.

Regarding `CNC(=O)ON=C(C)SC`, the compound was classed as inactive in assay [1], in assay [12], in assay [4], in [5], in assay [6] and in assay [14]. Also, the compound was called inactive in assay [16], in [17], in assay [7], in [8], in assay [9] and in assay [10]. For the same compound, in assay [11], the outcome was inactive. For the same compound, the half-maximal activity concentration (AC50) in assay [2] was 73.3 µM (active).

Regarding `S=C1NCCN1`, the compound was called inactive in assay [1], in assay [12], in [2], in assay [3], in assay [4] and in [16]. In addition, the call in [8], in assay [9], in assay [10] and in assay [11] was inactive.

With `CCOP(=O)(SC(C)CC)N1CCSC1=O` (stereo not given), the outcome in assay [1], in assay [2], in assay [4], in [6], in assay [14] and in [18] was inactive. Further, the AC50 in assay [12] was 3.89 µM (active); in [3] it was 8.82 µM (active); in assay [7] it was 13.4 µM (active); in [15], 2.05 µM (active).

For the compound `CNc1cnn(-c2cccc(C(F)(F)F)c2)c(=O)c1Cl`, the call in assay [1], in assay [2], in [3], in [14], in [10] and in [13] was inactive. Further, the AC50 in [6] was 5.72 µM (active); in assay [15], 3.19 µM (active).
